Only some compounds are listed: those with a hit (about 0.89% of all), similar ones and a draw of the others.
Six1-Eya2 inh: Six1/Eya2 interaction inhibition; AlphaScreen GST-Six1/His-Eya2 binding, biochemical; stronger effect = lower value; Q15475+O00167; 0.56% of 360,000 active; activity change, % (concentration not given with the values); in the data active means activity change below about -65%; inconclusive means mostly about -30% to -63%
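AlphaScreen luminescence read after one hour at 37 °C in darkness. Pin-transferred compounds met GST-Six1 and His-Eya2 protein (5X stock 250 nM/500 nM) plus glutathione donor and Ni-chelate acceptor beads (5X, 50 ug/mL).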
CBFb-RUNX1 inh: inhibitors of human CBF-beta and RUNX1 interaction; Potency, µM (titrated, usually from 59.8 µM), most hits filed as inhibitors; AlphaScreen CBFb-His/RUNX1-biotin binding, biochemical; 230,000 tested, under 10 active; Q01196+Q13951; AID 1477
Target sequence (Q01196 whole entry, looked up): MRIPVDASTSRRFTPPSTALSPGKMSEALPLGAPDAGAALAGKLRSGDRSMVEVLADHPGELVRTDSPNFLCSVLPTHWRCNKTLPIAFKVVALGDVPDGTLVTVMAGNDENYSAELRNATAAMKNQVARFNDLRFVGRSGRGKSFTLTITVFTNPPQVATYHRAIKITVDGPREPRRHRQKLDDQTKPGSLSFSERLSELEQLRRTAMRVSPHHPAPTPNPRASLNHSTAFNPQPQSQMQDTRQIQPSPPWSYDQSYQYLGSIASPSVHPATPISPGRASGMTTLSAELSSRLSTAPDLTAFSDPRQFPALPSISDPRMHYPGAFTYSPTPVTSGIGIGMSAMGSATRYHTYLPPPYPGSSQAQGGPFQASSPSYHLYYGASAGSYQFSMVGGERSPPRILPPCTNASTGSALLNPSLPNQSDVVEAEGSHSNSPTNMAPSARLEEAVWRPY
Target sequence (Q13951 whole entry, looked up): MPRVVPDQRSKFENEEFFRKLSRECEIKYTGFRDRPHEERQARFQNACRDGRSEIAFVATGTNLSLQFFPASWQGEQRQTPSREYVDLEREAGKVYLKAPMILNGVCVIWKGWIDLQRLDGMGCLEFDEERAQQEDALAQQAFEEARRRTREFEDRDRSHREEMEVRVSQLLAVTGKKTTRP
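Inhibition was taken as any reduction in AlphaScreen signal from the CBF-beta–RUNX1 pair (His and biotin tags, 30 nM each), measured after compound (15 min) and bead (90 min) incubations at room temperature.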
MBNL1-CUG inh: inhibitors of human MBNL1 binding to CUG repeat RNA; AID 2675; 0.036% of 280,000 active; TR-FRET MBNL1-His/biotin-(CUG)12 binding, 665/545 ratio; Potency, µM (top dose mostly 57.5 µM), actives largely listed as inhibitors; active means well fitted inhibition curve with a large enough effect in the signal ratio, with a control signal flat, not every such curve was filed as active; inconclusive means small, poorly fitted or top-dose-only effect, or effect the other way, or a change in a side signal; inactive means no such curve, though single readings can be large or run the other way; the % refers to the signal ratio
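TR-FRET readout: Ex 340 nm, 665/545 nm emission ratio, normalized to buffer-only (basal) and MBNL1-(CUG)12 controls. Complex of MBNL1-His with Biotin-(CUG)12, compounds 92 nM–58 uM, incubated 60 min at room temperature.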
CtBP-E1A blk: CtBP/E1A binding inhibition; AlphaScreen GST-E1A/His-CtBP binding, 1536-well; stronger effect = lower value; AID 651724; activity change, % (concentration not given with the values); 0.49% of 340,000 active; in the data active means activity change below about -65%; inconclusive means mostly about -30% to -63%
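AlphaScreen with 125 nM GST-E1A and 125 nM His-CtBP (5X stocks) in Tris pH 8.0, 300 mM NaCl, BSA, Tween 20, TCEP. Compounds preincubated 2 h at 37 deg C, then glutathione donor/nickel acceptor beads added for 1 h at 37 deg C in dark.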
L3MBTL1 block: inhibitors of human L3MBTL1 | Potency, µM (series often up to 57.1 µM), hits mostly inhibitors | Q9Y468 | AID 485360 | AlphaScreen L3MBTL1–H3K9me1 peptide binding | 0.66% of 230,000 active; further: nearly all actives have a fitted effect of over 60% in size
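Read-out is AlphaScreen signal from streptavidin donor and nickel chelate acceptor beads (10 ug/mL final each) bridging L3MBTL1 (50 nM) and biotinylated K9-monomethylated H3(1-15) peptide (75 nM), after 30 min compound exposure at room temperature.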
Eya2 phos inh: blocks the phosphatase activity of human Eya2; O00167; recombinant Eya2, OMFP fluorescence dephosphorylation (OMFP is methylfluorescein phosphate); Potency, µM (highest dose often 76.9 µM), most hits filed as inhibitors; 0.006% of 330,000 active
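Eya2 (0.2 uM) preincubated 10 min at ambient with compound, then OMFP substrate added at 50 uM; 10 min reaction in 50 mM HEPES pH 7.5, 50 mM NaCl, 5 uM MgCl2, 0.05% BSA, 1 mM DTT. Fluorescence read at Ex 485/Em 525 nm.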
Hits are given with their value; . = inactive; ? = inconclusive; / = no result given. Unless noted, the call rests on the fitted dose curve; in most records, active means well fitted curve in the direction sought with a large enough effect; inconclusive means small, poorly fitted or top-dose-only effect, or another doubt; inactive means no such curve, though single readings can be large; an effect the other way counts as inactive or inconclusive.

SMILES	Six1-Eya2 inh	CBFb-RUNX1 inh	MBNL1-CUG inh	CtBP-E1A blk	L3MBTL1 block	Eya2 phos inh
NCC(=O)Nc1ccc(Cl)cc1C(=O)c1ccc[nH]1	-81.3	?	.	/	?	.
O=C(Cc1cccs1)Nc1ccc(S(=O)(=O)N2CCCCC2)cc1	.	?	.	.	22µM	.
CCOC(=O)C1=C[C@@H](CC)N(S(=O)(=O)c2ccc(C)cc2)[C@H]1c1cccs1	.	/	/	.	/	/
COCC(=O)N/N=C/c1c(C)[nH]n(-c2ccccc2)c1=O	-77	.	.	-90	/	.
O=C(Cn1ccc(NC(=O)OCc2ccccc2)nc1=O)NCc1ccc2[nH]ccc2c1	.	/	/	.	.	.
O=C(Cc1ccc(S(=O)(=O)N2CCOCC2)s1)Nc1ccc2c(c1)CCC2	.	.	.	.	.	.
N=C(N)c1ccc(N=Nc2c(O)ccc3c2[nH]c2ccccc23)cc1	?	/	/	-67	/	/
COc1ccc(O)c(/C=N/NC(=S)Nc2cccc(S(=O)(=O)N(C)C)c2)c1	-90	.	/	.	10µM	.
O=C(Nc1ccc2c(c1)OCCO2)c1ccccc1Cl	.	/	/	.	/	/
Oc1c(C(c2ccccn2)N2CCC(Cc3ccccc3)CC2)cc(Cl)c2cccnc12 (stereo not drawn)	-88.5	/	.	-67.7	/	.
CCn1c2ccccc2c2cc(NC(=O)COC(=O)c3ccc(NC(=O)CC#N)cc3)ccc21	?	/	/	.	31.6µM	.
COc1ccccc1/C=N/NC(=O)CNC(=O)c1ccccc1	.	.	.	.	.	.
CC(=O)c1ccc(-c2c(C3C4C=CCCC4(C)C(=O)N3Cc3ccccc3)ccc3ccccc23)cc1 (stereo not drawn)	/	.	/	/	/	/
O=C(Nc1nnc(CCN2CCCCC2)s1)c1ccccc1Cl	.	.	.	.	.	.
Cc1ccc(C)c(N2CCN(C(=O)c3ccc4nc(-c5ccco5)c(-c5ccco5)nc4c3)CC2)c1	.	.	.	.	.	.
Cn1nc([N+](=O)[O-])nc1Sc1cccc2cccnc12	-90	.	?	/	.	.
O=C(Cn1cncn1)N/N=C/c1ccncc1	.	.	.	/	.	?
CC1(C)CC(=O)C(N=Nc2cc(S(=O)(=O)N3CCOCC3)ccc2Cl)=C(O)C1	.	?	?	.	32µM	.
CN(C)c1ccc(C=c2c3cc([N+](=O)[O-])ccc3n3c2cc(-c2ccccc2)[n+]3C)cc1	-80.4	/	/	.	/	/
Cc1ccc(C(C)C)c(OCC(=O)NC2CCN(C)CC2)c1	.	/	.	.	/	.
O=C(O)COc1ccccc1/C=N/NC(=O)c1cc(-c2ccc(Cl)cc2)nc2ccccc12	-80	.	.	-81	/	.
CC(Sc1nnc(NC2CC2)s1)C(=O)Nc1ccc(N2CCOCC2)cc1 (stereo not drawn)	.	/	/	.	.	.
O=C(N/N=C/c1c(Cl)nc2ccccn2c1=O)c1cccnc1	-68.8	.	/	.	.	.
COc1ccc(O)c(/C=N/NC(=S)Nc2cccnc2)c1	-90	?	.	/	11µM	.
Cc1csc(NC(=O)c2cc(=O)[nH]c3ccc(S(=O)(=O)N4CCOCC4)cc23)n1	?	?	.	-70	.	.
SMILES	Six1-Eya2 inh	CBFb-RUNX1 inh	MBNL1-CUG inh	CtBP-E1A blk	L3MBTL1 block	Eya2 phos inh
Cc1ccn2c(NC3CCCC3)c(-c3ccccn3)nc2c1	-66	?	.	-80	/	.
O=C(Nc1ccn(CCCN2CCC(N3CCOCC3)CC2)c(=O)n1)OCc1ccccc1	.	/	/	.	/	/
O=c1cc(-c2ccccc2F)[nH]c2cc3c(cc12)OCO3	/	/	/	/	/	.
C/C(=N\NC(=O)c1ccc(F)cc1)c1ccccn1	-91.8	/	.	/	/	.
O=C(COC(=O)c1cccc(OC(F)F)c1)NCC1CCCO1 (stereo not drawn)	.	/	/	.	.	.
Cc1[nH]nc2c1C(c1ccc(F)cc1)C(C#N)=C(N)O2 (stereo not drawn)	.	.	.	.	.	.
COc1ccc(S(=O)(=O)N(C)C[C@H]2Oc3ccc(NC(=O)c4ccncc4)cc3C(=O)N([C@H](C)CO)C[C@@H]2C)cc1	.	/	/	.	.	.
COc1ccccc1C(CCNCc1ccc(N(C)C)cc1)c1ccc(OC(C)C)cc1 (stereo not drawn)	-84.1	/	.	/	/	.
O=C(N/N=C/c1cc(Br)cc(Cl)c1O)c1ccc2c(c1)OCO2	-81	/	/	-83	/	/
C/C(=N\Nc1ccc(C(=O)O)cc1)c1ccc2c(c1)Nc1ccccc1S2	.	.	.	.	28µM	.
COc1cc(/C=N/NC(=O)CCC(=O)NCc2ccccc2)cc(OC)c1OC	.	.	.	-66	.	.
CCCCn1c(NC(=S)Nc2ccccc2)nc2ccccc21	.	?	/	.	18µM	.
COc1cc(/C=N/NC(=S)Nc2cccc(S(=O)(=O)N(C)C)c2)cc(OC)c1O	.	.	?	.	.	.
O=S(=O)(Nc1cccc(-c2cn3cccnc3n2)c1)c1ccc(-c2ccccc2)cc1	?	.	.	?	.	.
O=S(=O)(Nc1cccc(-c2cn3cccnc3n2)c1)c1ccc(F)cc1	-66.7	.	/	.	.	.
O=C(N/N=C/c1cc(Br)c(Br)o1)c1ccc2c(c1)OCCO2	.	?	/	.	?	.
O=C(CNCc1ccccn1)Nc1ccc([N+](=O)[O-])cc1C(=O)Nc1ccccc1F	-93	/	?	-89	/	.
COc1ccc(N=C2C(=Nc3ccc(OC)cc3)N(c3ccc(OC)cc3)C(=S)N2C)cc1	-69.4	.	.	-80.0	/	.
S=C(Nc1ccccc1)Nc1nc2ccccc2n1CCOc1ccccc1	.	?	.	.	10µM	.
O=C(CCCC(=O)c1ccccc1)Nc1ccc(F)cc1	.	/	.	.	/	.
Cc1cc(C)n2nc(SCC(=O)NC3CCCCC3C)nc2n1 (stereo not drawn)	.	/	.	/	/	.
CCCN(C(=O)c1ccc([N+](=O)[O-])c(C)c1)c1c(N)n(Cc2ccccc2)c(=O)[nH]c1=O	.	/	/	/	.	.
Oc1ccc(/C=N/NC(=S)Nc2cccnc2)cc1	.	.	?	/	/	.
CCc1cc(C(=O)N/N=C/c2ccc(O)cc2O)c2ccccc2n1	-93	/	.	-97	/	.
COc1ccc(CNCCC(c2ccc(OC(C)C)cc2)c2ccccc2OC)cc1 (stereo not drawn)	.	/	.	.	/	.
COc1ccc(C2=Nn3c(nnc3-c3cc(C)[nH]n3)SC2)cc1	-76.7	.	.	?	.	.
